In PubChem BioAssay (Tox21) one finds Potency and outcome data, which are given here for 19 molecules.

Test [1] can be described thus: qHTS assay to identify small molecule antagonists of the thyroid receptor (TR) signaling pathway (AID 743065). Further: nearly all actives have a fitted effect of over 55% in size. Further: potency means the concentration at half of the fitted maximal effect. An outline of the steps: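 GH3.TRE-Luc rat pituitary cells carrying two TR response elements driving luciferase were plated for 4 h, given compound plus 1 nM T3 (final), and incubated 23.5 h at 37 C. ONE-Glo luminescence measured reporter inhibition; CellTiter-Fluor fluorescence tracked cytotoxicity.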
In general terms: qHTS replaces the single test concentration by a dilution series.

Test [2] concerns thyroid hormone receptor (rat, GH3 cells). Put plainly: qHTS assay to identify small molecule agonists of the thyroid receptor (TR) signaling pathway (AID 743066; calls by dose curve).
A short description of test [3]: qHTS assay to identify small molecule antagonists of the estrogen receptor alpha (ER-alpha) signaling pathway - cell viability counter screen (AID 743074; calls by dose curve;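 further: HEK293 cells carrying ER-alpha-UAS-bla reporter stimulated with 17beta-estradiol; nearly all actives have a fitted effect of over 45% in size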).
Test [4] addresses Estrogen receptor (Homo sapiens) (UniProt P03372). In words: qHTS assay to identify small molecule agonists of the estrogen receptor alpha (ER-alpha) signaling pathway (AID 743075; calls by dose curve;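 further: HEK293 GripTite cells with ER-alpha and UAS-driven beta-lactamase reporter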; further: potency means the concentration at half of the fitted maximal effect).
Test [5] shares this target. In words: qHTS assay to identify small molecule agonists of the estrogen receptor alpha (ER-alpha) signaling pathway using the BG1 cell line (AID 743079). Further: nearly all actives have a fitted effect of over 20% in size. Further: potency means the concentration at half of the fitted maximal effect. The settings on record: BG1Luc4E2 cells, ERE-luciferase agonist, 22 h; activation: at 70.3 µM (top of the series).
Test [6] is described as follows: qHTS assay to identify small molecule antagonists of the estrogen receptor alpha (ER-alpha) signaling pathway using the BG1 cell line - cell viability counter screen (AID 743081).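 Further: compound given together with 17beta-estradiol as the ER stimulus; nearly all actives have a fitted effect of over 45% in size.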
The target of test [7] is Aromatase (Homo sapiens) (UniProt P11511). In words: qHTS assay to identify aromatase inhibitors (AID 743083). Further: nearly all actives have a fitted effect of over 55% in size.
Test [8] can be described thus: qHTS assay to identify aromatase inhibitors - cell viability counter screen (AID 743084).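 Further: cells stimulated with testosterone during compound exposure; nearly all actives have a fitted effect of over 55% in size.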
The nature of test [9]: qHTS assay to identify small molecule antagonists of the estrogen receptor alpha (ER-alpha) signaling pathway using the BG1 cell line (AID 743080; calls by dose curve;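 further: BG1 cells stimulated with 17beta-estradiol alongside compound; nearly all actives have a fitted effect of over 25% in size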; further: potency means the concentration at half of the fitted maximal effect). The gist of the method: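 BG1-Luc-4E2 cells (endogenous full-length ER-alpha, 4xERE luciferase) hormone-starved 5 days in charcoal-stripped FBS, plated 4,000/well for 24 h, then compound plus 17beta-estradiol for 21.5 h at 37 C; ONE-Glo luminescence read.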

Several values for one entry are separate records, joined by “and”; a condition that tells them apart may be missing. Identical values can stand only once. Records with an inconclusive call do not appear. Activity calls are given as the source filed them. Unless noted, the call rests on the fitted dose curve; in most records, active means well fitted curve in the direction sought with a large enough effect in the repeat runs; inconclusive means weak or mixed curves; inactive means no such curve, though single readings can be large; an effect the other way counts as inactive or inconclusive.

Sequence of Aromatase (Homo sapiens) (P11511 whole entry, looked up): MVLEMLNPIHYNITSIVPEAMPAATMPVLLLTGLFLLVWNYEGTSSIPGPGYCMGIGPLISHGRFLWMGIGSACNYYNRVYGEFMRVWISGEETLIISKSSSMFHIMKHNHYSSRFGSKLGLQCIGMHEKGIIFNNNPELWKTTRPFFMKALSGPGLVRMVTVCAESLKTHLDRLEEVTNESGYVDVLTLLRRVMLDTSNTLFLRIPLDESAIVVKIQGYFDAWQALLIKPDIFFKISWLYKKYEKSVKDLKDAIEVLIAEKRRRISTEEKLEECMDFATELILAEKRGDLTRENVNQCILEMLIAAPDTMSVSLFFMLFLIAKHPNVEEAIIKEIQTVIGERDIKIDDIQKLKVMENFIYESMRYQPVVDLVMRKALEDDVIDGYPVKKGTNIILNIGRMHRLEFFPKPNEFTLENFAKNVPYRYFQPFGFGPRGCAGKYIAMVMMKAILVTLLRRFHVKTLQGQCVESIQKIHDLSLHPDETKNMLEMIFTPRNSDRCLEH
Sequence of Estrogen receptor (Homo sapiens) (P03372 whole entry, looked up): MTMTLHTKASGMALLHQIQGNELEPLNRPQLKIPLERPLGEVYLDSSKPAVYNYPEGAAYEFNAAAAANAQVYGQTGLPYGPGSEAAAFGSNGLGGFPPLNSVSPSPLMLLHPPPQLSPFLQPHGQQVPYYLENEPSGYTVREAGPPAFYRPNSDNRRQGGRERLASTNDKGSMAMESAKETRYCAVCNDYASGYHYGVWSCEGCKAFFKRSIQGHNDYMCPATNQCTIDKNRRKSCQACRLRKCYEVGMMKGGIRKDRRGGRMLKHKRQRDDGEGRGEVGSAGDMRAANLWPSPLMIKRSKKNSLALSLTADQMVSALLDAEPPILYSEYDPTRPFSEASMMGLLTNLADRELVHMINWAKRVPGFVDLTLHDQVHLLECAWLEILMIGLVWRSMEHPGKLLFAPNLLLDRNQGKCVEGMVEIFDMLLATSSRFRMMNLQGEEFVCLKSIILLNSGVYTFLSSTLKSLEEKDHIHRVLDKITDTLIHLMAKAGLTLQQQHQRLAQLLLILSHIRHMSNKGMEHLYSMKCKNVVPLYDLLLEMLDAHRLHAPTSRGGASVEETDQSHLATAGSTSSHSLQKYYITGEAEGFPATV

As for `CCOC(=O)c1ccccc1C`, the Potency entry in test [1], in test [3], in [4], in test [5], in test [6] and in [7] was “inactive” throughout. Besides, the Potency entry in test [8] is “inactive”. Also, the result in test [2] was inactive.

Consider `Cc1cnc(C)c(C)n1`, for which the Potency result in test [1], in test [3], in test [6], in test [7] and in [8] was “inactive” throughout. The molecule was called inactive in test [2].

On to `CC(=O)[C@H]1CC[C@H]2[C@@H]3C[C@H](C)C4=CC(=O)CC[C@]4(C)[C@H]3[C@@H](O)C[C@]12C`, for which the Potency result in test [1], in [3], in [6], in test [7] and in [8] was “inactive” throughout. In addition, in test [2], the molecule was called inactive.

`CC1(C)C(=O)N(Br)C(=O)N1Cl`: the Potency result in [1], in test [3], in [6], in test [7] and in test [8] was “inactive” throughout. Also, the result in test [2] was inactive.

Consider `COCCOC`, for which the Potency entry in test [1], in [3] and in test [6] was “inactive” in each case. Besides, in test [2], the result was inactive.

Turning to `CC(C)C(=O)O`, the Potency result in test [1], in test [3], in test [4], in [9], in test [6] and in [7] was “inactive” each time. Moreover, the molecule was classed as inactive in test [2].

`O=C(C(=O)c1ccccc1)c1ccccc1`: the Potency entry in [1], in test [3] and in test [6] was “inactive” each time. For the same molecule, in test [2], the outcome was inactive.

For `CC(COc1ccc(C(C)(C)C)cc1)OS(=O)OCCCl` (stereo not given), the Potency result in [1], in [3], in test [4], in test [5], in test [6] and in [7] was “inactive” throughout. For the same molecule, in [8], the Potency result is “inactive”. Moreover, the call in test [2] was inactive.

Regarding `c1cnc2c(n1)CCCC2`, the Potency entry in test [1], in test [3], in [6], in [7] and in test [8] was “inactive” throughout. In addition, the call in test [2] was inactive.

As to `CCCCCCCCCCCC[N+](C)(C)CC(=O)[O-]`, the Potency in test [1] is 54.5 µM (active). Also, the molecule was called inactive in [2]. Also, the Potency entry in [3], in [4], in test [5], in [6], in test [7] and in [8] was “inactive” each time.

Regarding `Oc1ccc(Nc2ccccc2)cc1`, the Potency in test [1] is 43.3 µM (active); in [4], 55 µM [activator] (active); in test [5] it was 30.6 µM (active). Further, the molecule was called inactive in test [2]. For the same molecule, the Potency entry in test [3], in test [9], in test [6], in [7] and in test [8] was “inactive” each time.

In the case of `N#C/C(=C1/SC[C@@H](c2ccc(Cl)cc2Cl)S1)n1ccnc1`, the Potency in [1] is 21.1 µM (active) and 13.3 µM (active). In test [2], the outcome was inactive. The Potency entry in test [3] and in [6] was “inactive” throughout.

Consider `C=CC(=C)CCCC(C)(C)OC(C)=O`, for which the Potency result in [1], in [3], in test [6], in test [7] and in test [8] was “inactive” each time. Besides, the molecule was classed as inactive in test [2].

On to `CC(=N\O)/C(C)=N/O`, for which the Potency result in test [1], in [3], in test [6], in test [7] and in test [8] was “inactive” in each case. For the same molecule, the molecule was classed as inactive in [2].

Take `CCc1c2c(nc3ccc(OC(=O)N4CCC(N5CCCCC5)CC4)cc13)-c1cc3c(c(=O)n1C2)COC(=O)[C@]3(O)CC`: the Potency in [1] was 23.7 µM (active); in test [9] it was 11.9 µM (active). Besides, the result in [2] was inactive. The Potency result in test [4], in test [6] and in [7] was “inactive” in each case.

Regarding `Fc1c(F)c(F)c(Br)c(F)c1F`, the Potency result in test [1], in test [3], in test [6] and in test [8] was “inactive” throughout. The outcome in test [2] was inactive.

Consider `COC(=O)Nc1nc2ccc(C(=O)c3cccs3)cc2[nH]1`, for which the Potency in [1] was 0.237 µM (active). In addition, the call in test [2] was inactive. For the same molecule, the Potency entry in test [6], in [7] and in [8] was “inactive” each time.

`CCCCN(CCCC)CCCOC(=O)c1ccc(N)cc1`: the Potency result in [1], in [3], in test [7] and in test [8] was “inactive” each time. For the same molecule, in test [2], the molecule was called inactive.

As to `CC(C)CCCCCOC(=O)CCCCC(=O)OCCCCCC(C)C`, the Potency entry in test [1], in test [3], in [6], in test [7] and in [8] was “inactive” throughout. For the same molecule, in [2], the outcome was inactive.
